Source: PubChem BioAssay (National Center for Advancing Translational Sciences (NCATS))
Sm TGR inh: inhibitors of Schistosoma mansoni thioredoxin glutathione reductase | Q962Y6 | purified TGR, DTNB reduction, TNB absorbance 405 nm | Potency, µM (titrated, usually from 114 µM), without a hit: at the highest dose activity change, negative = inhibition, usual class: inhibitors | 3% of 360,000 active | AID 485364; active = well fitted inhibition curve with a large enough effect; inconclusive = small, poorly fitted or top-dose-only effect; inactive = no such curve, though single readings can be large or run the other way; also: potency is read from the fitted curve at half-maximal effect; % is scaled to controls: 0 for no effect and ±100 for the full control effect; nearly all actives have a fitted effect of over 60% in size
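First, TGR (20 nM dispensed) and NADPH were mixed with compound. Second, a 15 min room-temperature incubation followed. Third, further NADPH and then DTNB were added to start the reaction. Finally, TNB absorbance was monitored kinetically.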
Cycloheximide cs: counter-screen for Shiga toxin inhibitors: cycloheximide protein synthesis inhibition. cell reporter, cycloheximide protein synthesis inhibition counterscreen. max response, %. 12% of 300,000 active. AID 2314; in the data active = max response mostly above about 13%, no sharp cut-off; inactive = mostly below about 14%; also: read at 38.3 µM for the half of the compounds with a filed dose; 0% is about no effect
FMDV antiviral: blocks foot and mouth disease virus; FMDV antiviral cell-based qHTS; Potency, µM (titrated, usually from 57.9 µM), without a hit: at the top dose activity change, negative = inhibition, most hits filed as inhibitors; 1.2% of 410,000 active; calls by dose curve; tested in HEK293T cells; also: read-out not given here; potency is read from the fitted curve at half-maximal effect; % is scaled to controls: 0 for no effect and ±100 for the full control effect; nearly all actives have a fitted effect of over 45% in size
Shiga inhibitor: Shiga toxin inhibition; inhibition, % at 38.7 µM; 9.2% of 290,000 active; Vero cells, Shiga toxin protein synthesis inhibition reporter; AID 2315; in the data active = inhibition mostly above about 28%, no sharp cut-off; inactive = mostly below about 43%; also: 0% is about no effect
* marks the source's active call; other numbers are inactive results; ? = inconclusive; . = not tested or not shown. Only some compounds are listed: those with a hit (about 12% of all), similar ones and a draw of the others.

SMILES	Sm TGR inh	Cycloheximide cs	FMDV antiviral	Shiga inhibitor
CCOC(=O)c1sc2ccccc2c1S(=O)(=O)N1CCN(c2cccc(C)c2)C(C)C1 (stereo not given)	-2%	.	-14%	.
COc1ccc(/C=N/NC(=O)c2nc(-c3ccccc3)cc(-c3ccccc3)n2)cc1O	-6%	29*	-10%	11
COc1ccc(NC(=O)OC(C)C)cc1	3%	29*	-9%	68*
COc1ccc(-c2cn3c(n2)sc2cc(C(=O)NC(C)C45CC6CC(CC(C6)C4)C5)ccc23)cc1 (stereo not given)	6%	.	30%	.
COC(=O)/C(=C/Nc1cccc2ccccc12)[N+](=O)[O-]	-2%	28*	.	53*
COc1ccc(Br)cc1CNC(=O)C(C)n1nc(C)n2c(cc3occc32)c1=O (stereo not given)	0%	.	-9%	.
Cc1csc(SCC(=O)Nc2nc(-c3ccccc3)cs2)n1	-3%	13*	5%	27
CC(=C/c1ccco1)/C=N/NC(=O)Cc1cccn1C	45µM*	8	32%	18
CCN(CC)N=Nc1[nH]nc2nc(C)cc(C)c12	5%	25	23%	4
c1ccc2sc(-c3cc4c(c(OC5CCOC5)c3)OCCN(Cc3cccn3-c3nccs3)C4)nc2c1 (stereo not given)	.	.	-7%	.
Cn1c(COc2ccc(C(=O)O)cc2)nc2ccccc21	5%	-5	2%	-6
O=C(NCCc1ccccc1)c1cccnc1	3%	37*	42%	63*
CC(=O)c1ccc(NC(=O)COc2ccc3c(c2)OCO3)cc1	-14%	19*	31%	4
C/C(=N\NC(=O)c1ccn(C)n1)c1ccc(NC(=O)C2CCCC2)cc1	2%	31*	-17%	79*
CCOC(=O)c1ccc(NC2c3ccccc3C(=O)N2c2ccccn2)cc1 (stereo not given)	6%	2	-1%	-4
COc1cc(NC(=O)CC2C(=O)N(c3ccc(Cl)cc3)C(=O)N2Cc2cccs2)cc(OC)c1 (stereo not given)	8%	.	-18%	.
O=C1CNC(=S)N1c1nc(-c2ccccc2)cs1	-12%	23*	-22%	39*
COc1cc2cc(CCOC(=O)c3ccc(C(F)(F)F)cc3)oc(=O)c2cc1OC	?	.	-13%	.
Cc1nn(-c2ccccc2)c(OC(=O)C(C)C)c1Sc1ccccc1	2%	.	-19%	.
O=C(CSC1=NNC(c2ccccn2)S1)Nc1ccc(C(F)(F)F)cc1 (stereo not given)	-1%	23*	-15%	38*
CC(=O)Nc1cccc(NC(=O)c2ccc3[nH]c(C)c(C)c3c2)c1	-2%	20*	-5%	56*
Cc1nc2c(C(=O)NCCc3ccccc3)cnn2c(C)c1Cc1c(F)cccc1Cl	6%	.	?	.
O=C(NNS(=O)(=O)c1ccc(F)cc1)c1ccc2c(c1)OCO2	4%	-1	45%	10
O=C(O)CCC(=O)NNC(=O)c1cccc(Br)c1	-2%	1	-7%	-13
Cn1c(-c2ccccc2)cnc1NCc1cc(Cl)ccc1O	-20%	17*	30%	18
SMILES	Sm TGR inh	Cycloheximide cs	FMDV antiviral	Shiga inhibitor
O=[N+]([O-])c1nn(-c2ccccc2)n(O)c1=NC1CCN(Cc2ccccc2)CC1	.	-2	-18%	9
O=C(CCC(=O)NC1CCCCC1)N/N=C/c1ccncc1	0%	-2	-2%	3
CCCSc1nsc(NC(=O)CCC)n1	-5%	37*	3%	104*
O=C(O)C1Cc2ccccc2CN1C(=O)c1ccco1 (stereo not given)	?	12*	-9%	.
Cc1ccc(Nc2ccc(C(=O)NCCc3ccccc3)cn2)cc1	0%	12*	10%	15
CCOC(=O)c1c(C)nc(-c2ccccc2)nc1NC(=O)CC	-2%	24*	-3%	70*
COc1ccc(-c2cc(-c3ccccc3)no2)cc1	0%	.	-40%	.
O=C(Cn1nc(C(F)(F)F)c2c1CCCC2)Nc1ccc(Br)cc1	10%	.	?	.
O=C(NC(=S)NNC(=O)c1cccs1)c1ccco1	-15%	29*	11%	19
CCN(CC)S(=O)(=O)c1cccc(-c2nnc(SCCCC(=O)c3ccccc3)o2)c1	8%	11	?	17
CC(C)(C)C1CCC(=NNC(=O)CN(c2ccccc2)S(C)(=O)=O)CC1 (stereo not given)	9%	43*	-16%	90*
Cc1cccc(C(=O)NCc2nc(-c3ccccc3NC(=O)C3CCCO3)oc2C)c1 (stereo not given)	.	.	5%	.
Cc1ccc(CNC(=O)CSc2nc3c(sc4ccccc43)c(=O)n2CCCOC(C)C)cc1	-5%	.	-4%	.
Cc1nc(NC(=O)c2ccccc2)sc1-c1csc(Nc2cccc(Cl)c2)n1	10%	19	.	56
CCOc1ccc(CCNC(=O)c2cn(C)c3ccc(S(=O)(=O)N4CCCCCC4)cc3c2=O)cc1OCC	16%	.	8%	.
CCOC(=O)C1C(=O)N(C(=O)c2ccc(OC)cc2)CC1c1ccccc1 (stereo not given)	4%	9.6*	-8%	16
